Measured values: PubChem BioAssay AID686978 (National Center for Advancing Translational Sciences (NCATS), 2013)
The whole screen tested about 420,000 compounds, of which about 64,000 (15%) were called active. Another 27% or so got no clear call; they are omitted. Calls follow the shape of the dose curve; as a rule, active = well fitted inhibition curve with a large enough effect; inconclusive = small, poorly fitted or top-dose-only effect; inactive = flat fitted curve, though single readings scatter. Not all results are given here.

Assay: qHTS for Inhibitors of human tyrosyl-DNA phosphodiesterase 1 (TDP1): qHTS in cells in absence of CPT; also: nearly all actives have a fitted effect of over 55% in size
Settings: DT40 Tdp1-/- hTDP1 cells, no CPT, ATP luminescence, 48 h; activity change, negative = growth inhibition: at 46.2 µM (top of the series)
How it was run: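 Growth of hTDP1-complemented DT40 Tdp1-knockout cells is measured by ATP luminescence after at least 48 hr compound exposure at 37 °C, with DMSO substituting for the 20 nM CPT used in the parallel screen.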
% is scaled to controls: 0 for no effect and ±100 for the full control effect; potency is read from the fitted curve at half-maximal effect.

| Compound | activity change, negative = growth inhibition | Potency |
| --- | --- | --- |
| Cc1ccc(-c2nnn(CC(=O)N(Cc3ccco3)C(C(=O)NC(C)(C)C)c3ccncc3)n2)o1 (stereo not given) | 5.93% (inactive) |  |
| Cc1ccnc(N2CCC(C(=O)NC3CCCCCC3)CC2)n1 | -5.99% (inactive) |  |
| Cc1cc(C(=O)CCC(=O)NNC(=O)c2ccccc2O)c(C)s1 | -27.6% (inactive) |  |
| CCOC(=O)c1ccc(NC(=O)CNC(=O)c2ccco2)cc1 | -8.77% (inactive) |  |
| CN(C)C(CNC(=O)c1ccc(OCc2cn3ccccc3n2)cc1)c1ccco1 (stereo not given) | -1.5% (inactive) |  |
| CCOC(=O)C1=C(O)CSC1=Nc1cccc(Cl)c1 | 0.713% (inactive) |  |
| COc1ccc(-c2cc(C)nc3nc(N)nn23)cc1 | -2.44% (inactive) |  |
| COc1ccc(Cl)cc1NC(=O)CSc1nc2ccccc2c2nc(-c3ccccc3)nn12 | -6.83% (inactive) |  |
| COc1ccc(C(C#N)Nc2ccccc2C)cc1 (stereo not given) | 8.96% (inactive) |  |
| O=C(O)c1ccccc1C(=O)Nc1nc(-c2ccccc2)cs1 | -0.805% (inactive) |  |
| CCN(CC)CCn1c2ccc(Cl)cc2c2nc(C)sc21 |  | 23.1 µM (active) |
| Cc1nc(NC(=O)C23CCC(C)(C(=O)O2)C3(C)C)sc1C (stereo not given) | -3.52% (inactive) |  |
| Cn1nc(C(C)(C)C)c(NC(=O)c2sccc2Cl)c1C(C)(C)C | -23.7% (inactive) |  |
| COc1ccc(-c2sc3ccc(OC)cc3c2C#Cc2ccccn2)cc1 |  | 18.4 µM (active) |
| CCc1c(C)nc2c(OC)cccc2c1Cl | -7.5% (inactive) |  |
| O=C1[C@H]2[C@@H](c3ccc(F)cc3)N3C(=O)N(c4ccc(C(F)(F)F)cc4)C(=O)[C@@]3(Cc3ccccc3)[C@H]2C(=O)N1C1CCCCC1 |  | 11.6 µM (active) |
| COc1cccc(CNS(=O)(=O)c2csc(C(N)=O)c2)c1 | 1.51% (inactive) |  |
| Cc1cc(C)cc(NS(=O)(=O)c2ccc(Oc3ncc(C(F)(F)F)cc3Cl)cc2)c1 |  | 13 µM (active) |
| CC(C)OC(=O)CN1C(=O)C(=O)c2ccccc21 |  | 13 µM (active) |
| CCOc1ccc(-n2c(O)c(/C=N/Nc3nc(C)cc(C)n3)c3ccccc3c2=O)cc1 |  | 3.26 µM (active) |
| COc1ccc(C2c3ccc(O)cc3Oc3ncn(CCCO)c(=N)c32)cc1OC (stereo not given) | 7.05% (inactive) |  |
| Cc1cccc(-n2c(Cc3cc(=O)[nH]c(=O)[nH]3)nnc2SC(C)C)c1 | -10.6% (inactive) |  |
| NC(=O)c1oc2ccccc2c1NC(=O)Cc1ccccc1 | -18.1% (inactive) |  |
| CC(=O)N1CCN(S(=O)(=O)c2ccc(C)c([N+](=O)[O-])c2)C1C(C)C (stereo not given) | -4.36% (inactive) |  |
| CC(OC(=O)CN1C(=O)C2CCCCC2C1=O)C(=O)Nc1ncc(Cl)cc1Cl (stereo not given) | -9.52% (inactive) |  |
| COC(=O)c1cc(C(=O)N(Cc2ccccc2)c2ccccn2)cc([N+](=O)[O-])c1 | -1.59% (inactive) |  |
| CC1=NNC(=O)C1CCC(=O)N/N=C\c1cccc(Cl)c1 (stereo not given) | 6.28% (inactive) |  |
| CN(Cc1ccccc1)S(=O)(=O)c1nnc(NC(=O)c2ccccc2F)s1 | -2.67% (inactive) |  |
| COc1ccc(NC(=O)CN(C)C(=O)/C=C/c2cn(Cc3ccccc3)nc2-c2cccnc2)cc1 | -21.8% (inactive) |  |
| CC(C)(C)c1ccc(C(=O)NCC(=O)OCN2C(=O)c3ccccc3C2=O)cc1 | -16.3% (inactive) |  |
